A selection: hits, their analogues and other compounds. The true share with any hit is near 19%.
VP16 counter: VP16 counterscreen qHTS for inhibitors of ROR gamma transcriptional activity; Drosophila S2 Gal4-VP16 UAS-luciferase, luminescence, 20 h; Potency, µM (series often up to 53.6 µM), usual class: inhibitors; hit rate 3.5% among 310,000;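 also: Gal4-VP16 expression switched on by copper sulfate through the metallothionein promoter; nearly all actives have a fitted effect of over 50% in size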
RORgamma inh: qHTS for inhibitors of ROR gamma transcriptional activity. AID 2551, 2010. hit rate 5.4% among 310,000. Drosophila S2 Gal4-RORgamma UAS-luciferase reporter, 20 h. Potency, µM (doses to about 53.6 µM), usual class: inhibitors; also: nearly all actives have a fitted effect of over 60% in size
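Compounds are pin-transferred onto Drosophila Schneider cells expressing a copper-inducible Gal4–ROR gamma transactivation domain fusion. After 1 hr, copper sulfate is added to 700 uM final; luciferase is read 20 hr later.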
TDP1 cell CPT: qHTS for Inhibitors of human tyrosyl-DNA phosphodiesterase 1 (TDP1): qHTS in cells in presence of CPT | Potency, µM (series often up to 46.2 µM), most hits filed as inhibitors | chicken DT40 Tdp1-/-;hTDP1 cells + 20 nM CPT, ATP luminescence, 48 h | hit rate 12% among 420,000 | AID 686979, 2013; also: nearly all actives have a fitted effect of over 55% in size
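Chicken DT40 Tdp1-/- cells stably complemented with human TDP1 were seeded at 400 cells/well in medium containing 20 nM camptothecin, exposed to pin-transferred compounds, and grown at 37 °C for at least 48 hr. Viability was read as ATP luminescence.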
TDP1 inh: qHTS Assay for Inhibitors of Tyrosyl-DNA Phosphodiesterase (TDP1). Potency, µM (series often up to 130 µM), usual class: inhibitors. recombinant TDP1, AlphaScreen DNA substrate cleavage. hit rate 0.28% among 350,000. Tyrosyl-DNA phosphodiesterase 1 (Homo sapiens), Q9NUW8; also: nearly all actives have a fitted effect of over 40% in size
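AlphaScreen read-out: signal falls as enzyme removes the 3' tyrosine-FITC from a 5'-biotinylated DNA oligo (15 nM, 5 min, RT). Enzyme was E. coli-made recombinant Tdp1 at 1 nM, exposed to compound for 15 min beforehand; beads 10 ug/ml, 10 min.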
DT40 TDP1 no CPT: qHTS for Inhibitors of human tyrosyl-DNA phosphodiesterase 1 (TDP1): qHTS in cells in absence of CPT; DT40 Tdp1-/- hTDP1 cells, no CPT, ATP luminescence, 48 h; Potency, µM (highest dose often 46.2 µM), actives largely listed as inhibitors; hit rate 15% among 420,000; also: nearly all actives have a fitted effect of over 55% in size
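Luminescent ATP content (CellTiter-Glo) served as the growth readout. Knockout chicken DT40 cells expressing human TDP1 were exposed to compounds without camptothecin for a minimum 48 hr at 37 °C.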
A number is an active result; . = inactive; ? = inconclusive; / = not tested or not shown; [ ] = remark or other dose. Calls follow the shape of the dose curve; as a rule, active = well fitted curve in the direction sought with a large enough effect; inconclusive = small, poorly fitted or top-dose-only effect, or another doubt; inactive = no such curve, though single readings can be large; an effect the other way counts as inactive or inconclusive.

SMILES	VP16 counter	RORgamma inh	TDP1 cell CPT	TDP1 inh	DT40 TDP1 no CPT
CC(=O)NC(NC(=S)Nc1ccc(N=Nc2ccccc2)cc1)C(Cl)(Cl)Cl (stereo not given)	5µM	7.1µM	?	.	?
CCOC(=O)c1c(-c2ccc(F)cc2)csc1NC(=O)c1c(-c2ccccc2)noc1C	?	?	?	.	20.6µM
CC(=O)Nc1cccc(C(=O)OC(C)C(=O)NCc2ccc3c(c2)OCO3)c1 (stereo not given)	/	/	.	.	.
COc1cccc(Nc2ncc3nc(-c4ccccc4)c(=O)n(Cc4cccs4)c3n2)c1	.	.	.	/	.
Nc1nc(Sc2ccc([N+](=O)[O-])c3nonc23)c2[nH]cnc2n1	/	/	1.84µM	/	3.26µM
CCCS(=O)(=O)c1c(S(=O)(=O)CCC)c2cc(C(C)(C)C)ccn2c1C(=O)c1ccc(C)cc1	/	/	23µM	.	15µM
Cc1ccc(C(=O)C2CCN(C(=O)c3ccc(C)cc3)CC2)cc1	.	.	?	/	?
CC(=O)c1c(C)[nH]c(C(=O)OCC(=O)Nc2sc3c(c2C#N)CCC(C)C3)c1C (stereo not given)	.	.	?	/	23µM
CNC(=S)N(Cc1cccs1)Cc1cc2ccc(OC)cc2[nH]c1=O	.	.	?	.	18µM
O=C(Nc1cccc(NC(=O)c2cccs2)c1)c1ccc2c(c1)OCO2	.	.	?	.	11.6µM
CCCc1cc(=O)n2[nH]c(C)c(-c3ccccc3OC)c2n1	/	/	.	/	.
Cc1ccc(C)c(CSc2cn(CCNC(=O)c3ccccc3F)c3ccccc23)c1	/	/	?	.	?
O=C(CSc1ncnc2c1oc1ccccc12)Nc1nccs1	.	.	.	/	.
Cc1nn2c(NCCN(C)C)c3c(nc2c1-c1ccccc1)CCCC3	0.45µM	?	0.58µM	.	1µM
C/C(=N\Nc1nc(-c2ccc(C)cc2)nc2ccccc12)c1ccc([N+](=O)[O-])cc1	.	.	/	.	/
CCOC(=O)N1CCN(S(=O)(=O)c2ccc(C(=O)Nc3nnc(CC)o3)cc2)CC1	?	?	.	.	.
Cc1c(C(=O)N2CC3CCC2C3)sc2ncnc(NCc3ccco3)c12 (stereo not given)	/	/	.	/	.
Cc1ccc(C)c(N2CCN(C(=O)CCn3c(=O)[nH]c4ccccc4c3=O)CC2)c1	/	/	16µM	.	12µM
O=C(CN1CC(=O)Oc2ccccc21)OCC(=O)c1ccc(F)cc1	.	?	?	?	?
CC1(C(=O)NS(=O)(=O)c2ccc(Cl)cc2)CCN1C(=O)Cc1cccs1 (stereo not given)	/	/	.	/	.
CCOC(=O)Cc1c(C)nc2c(-c3ccc(Cl)cc3)c[nH]n2c1=O	16µM	5.6µM	?	.	?
COc1cccc(-c2n[nH]c(=S)n2Cc2ccco2)c1	?	15.8µM	.	/	.
Cc1ccc(S(=O)(=O)NNC(=S)Nc2c(Cl)cccc2Cl)cc1	?	10µM	.	.	.
O=C(O)C1CCCCC1C(=O)NCc1ccc(Cl)c(Cl)c1 (stereo not given)	.	.	?	.	?
CCOc1ccc(CN(C)C(=O)c2cccnc2SC)cc1OC	.	.	.	.	.
COc1cccc(/C=C/C(=O)Nc2ccc3c(c2)OCCO3)c1OC	?	1.1µM	18µM	.	?
COc1ccc(/C(C)=N/NC(=S)Nc2cc(C)ccc2C)cc1	11µM	2.8µM	23µM	.	23µM
CCN(c1ccccc1)S(=O)(=O)c1nnc(NC(=O)C2CCCCC2)s1	/	/	.	.	.
CC(=O)Nc1cccc(NC(=O)CN2c3cccc4cccc(c34)S2(=O)=O)c1	/	/	.	.	.
CN(C)S(=O)(=O)c1cc(NC(=O)CN2CCN(c3ccccc3F)CC2)ccc1Cl	.[10 µM]	.	?	.	20.6µM

Screening data as filed in PubChem BioAssay.
